The target of the first assay is Solute carrier family 2, facilitated glucose transporter member 1 (Homo sapiens) (UniProt P11166). The assay is described as follows: ST_JUDE_LEISH: Cytotoxicity at 2uM final concentration against transgenic Leishmania Mexicana promastigotes LmGLUT1 that are glucose transport deficient and complemented with the human glucose transporter GLUT1. Activity is measured by DNA content using SYBR green in vitro. The format is functional.
Chain of Solute carrier family 2, facilitated glucose transporter member 1 (Homo sapiens) (P11166 whole entry): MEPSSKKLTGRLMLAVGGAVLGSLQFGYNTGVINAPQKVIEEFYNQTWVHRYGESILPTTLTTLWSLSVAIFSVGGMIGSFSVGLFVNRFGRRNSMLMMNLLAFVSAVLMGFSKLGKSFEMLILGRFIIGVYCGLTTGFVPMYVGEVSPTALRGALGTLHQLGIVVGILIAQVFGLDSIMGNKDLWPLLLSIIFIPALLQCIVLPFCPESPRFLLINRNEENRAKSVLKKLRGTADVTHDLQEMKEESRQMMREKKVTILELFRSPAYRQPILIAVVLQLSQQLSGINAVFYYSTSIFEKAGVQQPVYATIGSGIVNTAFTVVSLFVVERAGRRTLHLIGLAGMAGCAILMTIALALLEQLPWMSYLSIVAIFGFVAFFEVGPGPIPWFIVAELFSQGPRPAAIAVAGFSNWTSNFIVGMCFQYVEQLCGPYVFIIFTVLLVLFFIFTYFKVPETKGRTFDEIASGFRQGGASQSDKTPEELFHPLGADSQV
By inhibition is commonly meant the change of the read-out against control, counted positive when it falls. With `O=C(C=Cc1ccc(Cl)c(Cl)c1)NCCCCCN1CCC(CCNC(=O)C(c2ccccc2)c2ccccc2)CC1`, the inhibition is 3.47%.
For `COc1ccc(Cl)cc1S(=O)(=O)Nc1cccc(CCN2CCC(N3CCCCC3)CC2)c1`, the inhibition was determined as 2.48%.
Still for that read-out and setting: to `NC(=O)c1cc(-c2ccccc2)cc2c(C3CCC(NCc4ccccc4)C3)c[nH]c12` (stereo not given) belongs 0.91%; to `O=C(N[C@H]1CCN(Cc2ccc(OCCCN3CCCCC3)cc2)C1)c1ccc2ccccc2c1`, 4.56%; to `Cc1cc(CNCC2CCC(CNCCCc3ccccc3)CC2)ccc1O` (stereo not given), 9.97%.
For `Cc1ccc(NS(=O)(=O)c2cccs2)cc1-c1cccc(C(=O)Nc2ccc(F)cc2)c1`, the inhibition was 2%.
Same read-out and setting: to `Cc1ccccc1-c1cc(=O)c2cc(NC(=O)c3cccs3)ccc2o1` belongs 3.19%; to `CCOc1ccccc1CNc1nccc(NCCc2cn(C)c3ccccc23)n1`, 7.77%; to `CCN(CC)CCN(Cc1ccc(-c2ccc(C(F)(F)F)cc2)cc1)C(=O)Cn1cc(Cc2cnn(C)c2)c(=O)n2nc(-c3ccccc3)cc12`, 4.45%.
For `COc1ccc(NC(=O)NC2CCN(c3ccnc4cc(Cl)ccc34)CC2)cc1`, the inhibition was 3.93%.
Consider `CN1CCC(NCc2ccc(-c3cccc(-c4nc5ccccc5[nH]4)c3)cc2)CC1`, for which the inhibition came to 1.67%.
For `NC1=NC(c2ccccc2)N(c2ccccc2)C(N)=N1` (stereo not given), the inhibition worked out at 1.99%.
The same measure, in the same setting: to `Cc1ccc(Cc2c[nH]c(NCCSCc3ccc(CN(C)C)s3)nc2=O)cn1` belongs 1.24%; to `Cn1cnc(-c2ccc3c(c2)CCN(CCC2CCC(NC(=O)/C=C/c4ccc(F)cc4)CC2)CC3)c1` (stereo not given), 54.7%.
On the same count and under the same terms, under `CCNc1cc(C)nc(Nc2ccc(F)cc2)n1` stands 22.3%; under `CCN(CC)S(=O)(=O)c1ccc(C(=O)Oc2ccccc2N(Cc2ccc(OC)cc2)C2=NS(=O)(=O)c3ccccc32)cc1`, 3.69%.
As for `OC(CNc1ccnc(Nc2cccc(CCN3CCOCC3)c2)n1)c1ccccc1` (stereo not given), the inhibition came out at 0.07%.
The same measure, in the same setting: under `COc1ccccc1N1CCN(Cc2c(O)ccc3cc(Br)ccc23)CC1` stands 5.54%; under `COc1ccc(CNC2CCN(C)CC2)cc1-c1ccc(OC)c(S(=O)(=O)NCc2ccccc2)c1`, 1.01%; under `Cc1cc(C(=O)Nc2ccc3c(c2)CCN3C2CCN(Cc3csc4ccccc34)C2)no1` (stereo not given), 0.87%.
On the same count and under the same terms, under `COc1ccc2c(NCCc3ccccc3)cc(-c3ccccc3)nc2c1` stands 9.93%; under `CC(C)n1ncc2c3c(N)nc(N)nc3ccc21`, 1.85%; under `COc1cc(NC(=O)c2cc([N+](=O)[O-])ccc2NC(=O)CNC2CCCC(C)C2C)cc(OC)c1` (stereo not given), 12%.
Same read-out and setting: under `COc1ccc2nccc(NCC3(O)CCC(NCc4cc5c(cn4)OCCO5)CC3)c2n1` (stereo not given) stands -1.99%; under `O=S(=O)(Nc1cccc(CCN2CCC(N3CCCCC3)CC2)c1)c1ccc(-c2ccccc2)cc1`, 3.35%.
On to `CC(O)C1CCCCN1C(=O)c1cccc(-c2cccc(-c3nc4ccccc4[nH]3)c2)c1` (stereo not given), for which the inhibition was 0.78%.
On to `CCCCCCCCn1c2c(c(=N)c3c1CCC3)CCCC2`, for which the inhibition was determined as 94.4%.
Regarding `CCOc1cc(C)ccc1C1CCN(CCCCNC(=O)c2coc(-c3ccc(Cl)cc3)c2)CC1`, the inhibition stood at 0.96%.
For `OC(CNc1ccnc(Nc2ccccc2)n1)c1cccc(C(F)(F)F)c1` (stereo not given), the inhibition was 4.65%.
Still for that read-out and setting: under `COc1ccc2nccc([C@@H](O)CN3CCC(NCc4ccc5nc[nH]c(=O)c5c4)CC3)c2c1` stands 1.63%; under `O=c1nc(C=Cc2ccc(Br)cc2)oc2ccccc12`, 3.24%.
The same measure, in the same setting: under `CC(=O)N1N=C(c2ccccc2)Sc2c1nc(-c1ccc(Cl)cc1)n2C(C)=O` stands 1.37%.
The same measure, in the same setting: to `CC(C)C(=O)NC(c1ccc(N(C)C)cc1)c1cc(Cl)c2cccnc2c1O` (stereo not given) belongs 3.89%; to `Nc1nc2c(ncn2OC[C@H]2COP(=O)(O)CO2)c(=O)[nH]1`, -2.05%.
Regarding `CCCCCCN1CCCN(Cc2ccc(C(=O)Nc3ccc(CCC)cc3)cc2)CC1`, the inhibition came to 9.31%.
The same measure, in the same setting: to `CC(C)C[C@@H](/C=N/N1CC(=O)NC1=O)NC(=O)[C@H](CC(C)C)NC(=O)c1ccc(OCCN2CCOCC2)cc1` belongs -0.34%; to `CC(C)c1ccc(NS(=O)(=O)c2cccc(C(=O)NC3CCN(CC4CCCCC4)CC3)c2)cc1`, 3.07%; to `CCCCCN(C(=O)Nc1cc(C(F)(F)F)cc(C(F)(F)F)c1)C(C)c1nc2ccccc2c(=O)n1CC` (stereo not given), -0.28%.
Same read-out and setting: under `Cc1[nH]c(C)c(-c2ccc(OCc3cc(F)cc(F)c3)nc2)c(=O)c1Cl` stands 5.4%; under `COc1cc2c(cc1C(F)(F)F)N(C(=O)Nc1cc(F)cc(-c3cccnn3)c1)CC2`, -2.16%.

In another assay the target is Hexose transporter 1 (Plasmodium falciparum) (UniProt O97467). Description: ST_JUDE_LEISH: Cytotoxicity at 2uM final concentration against transgenic Leishmania Mexicana promastigotes LmPfHT that are glucose transport deficient and complemented with the Plasmodium falciparum hexose transporter. Activity is measured by DNA content using SYBR green in vitro. It counts as functional.
Turning to `O=C(C=Cc1ccc(Cl)c(Cl)c1)NCCCCCN1CCC(CCNC(=O)C(c2ccccc2)c2ccccc2)CC1`, the inhibition was found to be 1.79%.
On the same count and under the same terms, to `COc1ccc(Cl)cc1S(=O)(=O)Nc1cccc(CCN2CCC(N3CCCCC3)CC2)c1` belongs 4.55%.
Same read-out and setting: to `NC(=O)c1cc(-c2ccccc2)cc2c(C3CCC(NCc4ccccc4)C3)c[nH]c12` (stereo not given) belongs 1.64%; to `O=C(N[C@H]1CCN(Cc2ccc(OCCCN3CCCCC3)cc2)C1)c1ccc2ccccc2c1`, 6.47%.
Same read-out and setting: to `Cc1cc(CNCC2CCC(CNCCCc3ccccc3)CC2)ccc1O` (stereo not given) belongs 8.79%.
Take `Cc1ccc(NS(=O)(=O)c2cccs2)cc1-c1cccc(C(=O)Nc2ccc(F)cc2)c1`: the inhibition amounted to 3.65%.
As for `Cc1ccccc1-c1cc(=O)c2cc(NC(=O)c3cccs3)ccc2o1`, the inhibition was 1.54%.
On the same count and under the same terms, to `CCOc1ccccc1CNc1nccc(NCCc2cn(C)c3ccccc23)n1` belongs 3.5%.
On the same count and under the same terms, under `CCN(CC)CCN(Cc1ccc(-c2ccc(C(F)(F)F)cc2)cc1)C(=O)Cn1cc(Cc2cnn(C)c2)c(=O)n2nc(-c3ccccc3)cc12` stands 4.37%; under `COc1ccc(NC(=O)NC2CCN(c3ccnc4cc(Cl)ccc34)CC2)cc1`, 1.61%.
Still for that read-out and setting: under `CN1CCC(NCc2ccc(-c3cccc(-c4nc5ccccc5[nH]4)c3)cc2)CC1` stands 2.05%; under `NC1=NC(c2ccccc2)N(c2ccccc2)C(N)=N1` (stereo not given), -4.07%.
For the compound `Cc1ccc(Cc2c[nH]c(NCCSCc3ccc(CN(C)C)s3)nc2=O)cn1`, the inhibition was 1.14%.
On the same count and under the same terms, under `Cn1cnc(-c2ccc3c(c2)CCN(CCC2CCC(NC(=O)/C=C/c4ccc(F)cc4)CC2)CC3)c1` (stereo not given) stands 70.5%.
Turning to `CCNc1cc(C)nc(Nc2ccc(F)cc2)n1`, the inhibition stood at 11.9%.
Still for that read-out and setting: to `CCN(CC)S(=O)(=O)c1ccc(C(=O)Oc2ccccc2N(Cc2ccc(OC)cc2)C2=NS(=O)(=O)c3ccccc32)cc1` belongs 2.22%; to `OC(CNc1ccnc(Nc2cccc(CCN3CCOCC3)c2)n1)c1ccccc1` (stereo not given), 3.46%; to `COc1ccccc1N1CCN(Cc2c(O)ccc3cc(Br)ccc23)CC1`, 4.31%.
The same measure, in the same setting: to `COc1ccc(CNC2CCN(C)CC2)cc1-c1ccc(OC)c(S(=O)(=O)NCc2ccccc2)c1` belongs 1.62%; to `Cc1cc(C(=O)Nc2ccc3c(c2)CCN3C2CCN(Cc3csc4ccccc34)C2)no1` (stereo not given), -2.02%.
The same measure, in the same setting: under `COc1ccc2c(NCCc3ccccc3)cc(-c3ccccc3)nc2c1` stands 10.8%.
Take `CC(C)n1ncc2c3c(N)nc(N)nc3ccc21`: the inhibition was determined as 1.69%.
Still for that read-out and setting: under `COc1cc(NC(=O)c2cc([N+](=O)[O-])ccc2NC(=O)CNC2CCCC(C)C2C)cc(OC)c1` (stereo not given) stands 4.27%.
The same measure, in the same setting: under `COc1ccc2nccc(NCC3(O)CCC(NCc4cc5c(cn4)OCCO5)CC3)c2n1` (stereo not given) stands -1.9%; under `O=S(=O)(Nc1cccc(CCN2CCC(N3CCCCC3)CC2)c1)c1ccc(-c2ccccc2)cc1`, 5.01%; under `CC(O)C1CCCCN1C(=O)c1cccc(-c2cccc(-c3nc4ccccc4[nH]3)c2)c1` (stereo not given), 0.15%.
Turning to `CCCCCCCCn1c2c(c(=N)c3c1CCC3)CCCC2`, the inhibition came to 95.9%.
The same measure, in the same setting: to `CCOc1cc(C)ccc1C1CCN(CCCCNC(=O)c2coc(-c3ccc(Cl)cc3)c2)CC1` belongs 3.18%.
Still for that read-out and setting: to `OC(CNc1ccnc(Nc2ccccc2)n1)c1cccc(C(F)(F)F)c1` (stereo not given) belongs 4.22%.
On the same count and under the same terms, under `COc1ccc2nccc([C@@H](O)CN3CCC(NCc4ccc5nc[nH]c(=O)c5c4)CC3)c2c1` stands -1.56%; under `O=c1nc(C=Cc2ccc(Br)cc2)oc2ccccc12`, 2.44%.
On to `CC(=O)N1N=C(c2ccccc2)Sc2c1nc(-c1ccc(Cl)cc1)n2C(C)=O`, for which the inhibition turned out to be 1.41%.
On the same count and under the same terms, to `CC(C)C(=O)NC(c1ccc(N(C)C)cc1)c1cc(Cl)c2cccnc2c1O` (stereo not given) belongs 4.2%.
Same read-out and setting: to `Nc1nc2c(ncn2OC[C@H]2COP(=O)(O)CO2)c(=O)[nH]1` belongs 0.55%; to `CCCCCCN1CCCN(Cc2ccc(C(=O)Nc3ccc(CCC)cc3)cc2)CC1`, 7.71%.
Turning to `CC(C)C[C@@H](/C=N/N1CC(=O)NC1=O)NC(=O)[C@H](CC(C)C)NC(=O)c1ccc(OCCN2CCOCC2)cc1`, the inhibition was 2.99%.
Still for that read-out and setting: to `CC(C)c1ccc(NS(=O)(=O)c2cccc(C(=O)NC3CCN(CC4CCCCC4)CC3)c2)cc1` belongs 1.15%; to `CCCCCN(C(=O)Nc1cc(C(F)(F)F)cc(C(F)(F)F)c1)C(C)c1nc2ccccc2c(=O)n1CC` (stereo not given), 1.02%.
Still for that read-out and setting: under `Cc1[nH]c(C)c(-c2ccc(OCc3cc(F)cc(F)c3)nc2)c(=O)c1Cl` stands 4.58%.
Still for that read-out and setting: to `COc1cc2c(cc1C(F)(F)F)N(C(=O)Nc1cc(F)cc(-c3cccnn3)c1)CC2` belongs -2.17%.

(Values after ChEMBL document CHEMBL3433997, “St. Jude Leishmania screening dataset” (2016).)
